# This is one part of a sample in which hits are shown more often than they occur.
# IDE exosite inh – exo-site inhibitors of human IDE, primary screen, biochemical, fluorescence anisotropy, probe displacement; z-score at 20 µM; Insulin-degrading enzyme (Homo sapiens), P14735; purified IDE, FL-6b probe fluorescence polarization; hits give low values; AID 1259349, 2017; actives 6.3% (n = 17,000);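 active means z-score of -3 or lower, meaning strong loss of probe binding signal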;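 further: His-tagged human IDE residues 42-1019 made in E. coli with 30 nM FL-6b probe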
# Numbers stand for hits; . = inactive; ! = not confirmed by another sample.
SMILES,IDE exosite inh
CCC(=O)N1CC(=O)N2[C@H](CO)[C@@H](c3ccc(C#CC(C)C)cc3)[C@@H]2C1,.
CN(C)C(=O)c1ccc(-c2ccc([C@@H]3[C@@H](CO)N4CCCCN(Cc5ccncc5)C[C@@H]34)cc2)cc1,.
Cc1cccc(-c2ccc([C@@H]3[C@H](CO)N4CCCCN(CCC(F)(F)F)C[C@@H]34)cc2)c1,.
O=C(C1CCCCC1)N1CC(=O)N2[C@H](C1)[C@@H](c1ccc(-c3cccnc3)cc1)[C@@H]2CO,.
COc1ccc(-c2ccc([C@@H]3[C@H](CO)N4CCCCN(C(=O)c5ccc(F)cc5)C[C@@H]34)cc2)cc1,.
O=C(c1cccc(F)c1)N1CCCCN2[C@H](CO)[C@H](c3ccc(-c4cccnc4)cc3)[C@H]2C1,.
COc1ccccc1C#Cc1ccc([C@H]2[C@@H](CO)N3CCCCN(S(C)(=O)=O)C[C@H]23)cc1,-9.88
O=C(c1ccccc1F)N1CC(=O)N2[C@H](C1)[C@@H](c1ccc(-c3cccnc3)cc1)[C@@H]2CO,-3.11
O=C(Nc1ccccc1Cl)N1C[C@@H]2[C@H](c3ccccc31)[C@H](CO)N2C(=O)c1cccnc1,.
CO[C@H]1CN(C)C(=O)c2cc(NC(=O)C3CCCCC3)ccc2OC[C@@H](C)N(Cc2cccnc2)C[C@@H]1C,.
CCC(=O)N1CC(=O)N2[C@H](CO)[C@@H](c3ccc(C#Cc4cccc(F)c4)cc3)[C@@H]2C1,.
O=C(NC1CCCC1)N1CCCCN2[C@@H](CO)[C@@H](c3ccc(-c4ccccc4)cc3)[C@@H]2C1,-7
COc1ccc2c3c(n(C)c2c1)[C@H](CO)N(C)CC31CCN(S(=O)(=O)c2cccc(F)c2)CC1,.
CS(=O)(=O)N1CC(=O)N2[C@H](CO)[C@@H](c3ccc(C#Cc4ccccc4)cc3)[C@@H]2C1,.
COCC(=O)N1CCCCN2[C@H](CO)[C@H](c3ccc(-c4ccc(OC)cc4)cc3)[C@@H]2C1,.
COc1ccc(-c2ccc([C@H]3[C@H](CO)N4C(=O)CN(C(=O)C5CCC5)C[C@@H]34)cc2)cc1,.
Cc1ccccc1-c1ccc(C2[C@@H]3CN(C(=O)c4cnccn4)C[C@H]2N3)cc1 (stereo not given in full),-20!
COc1cccc(-c2ccc([C@H]3[C@H](CO)N4C(=O)CN(C(=O)CN5CCOCC5)C[C@@H]34)cc2)c1,-3.4
O=C(c1ccc(F)cc1)N1CC(=O)N2[C@H](CO)[C@H](c3ccc(C#Cc4ccc(F)cc4)cc3)[C@H]2C1,.
CC(C)NC(=O)N(C)C[C@@H]1Oc2ccc(NC(=O)Cc3ccccc3)cc2CC(=O)N([C@H](C)CO)C[C@H]1C,.
CCCNC(=O)c1cc2c(c(-c3cccc(-c4ccc(F)cc4)c3)n1)[C@H](CCO)N([S@@](=O)C(C)(C)C)C2,.
O=C(Nc1ccc(F)cc1)N1CC(=O)N2[C@@H](CO)[C@H](c3ccc(-c4ccccc4)cc3)[C@@H]2C1,.
COc1cccc(-c2ccc([C@H]3[C@@H](CO)N4C(=O)CN(C(=O)C5CCC5)C[C@@H]34)cc2)c1,-7
CCC(=O)N1CC2(C1)[C@@H](c1ccc(-c3cccc(C)c3)cc1)[C@@H](CO)N2S(C)(=O)=O,-3.27
OC[C@@H]1[C@@H](c2ccc(C#Cc3ccccc3)cc2)[C@@H]2CN(CC3CCOCC3)CCCCN12,.
SMILES,IDE exosite inh
Cc1ccccc1-c1ccc([C@H]2[C@@H](CO)N3C(=O)CN(C(=O)Nc4ccc(F)cc4)C[C@H]23)cc1,-21
CCC(=O)N1CCCCN2[C@H](CO)[C@H](c3ccc(C#CCOC)cc3)[C@@H]2C1,.
Cn1cnc(S(=O)(=O)N2CCCCN3[C@H](CO)[C@H](c4ccc(-c5ccccc5F)cc4)[C@@H]3C2)c1,.
N#C[C@@H]1[C@@H](c2ccc(-c3cccc(F)c3)cc2)[C@H](CO)N1C(=O)c1cccnc1,.
COc1ccc(-c2ccc([C@@H]3[C@@H](CO)N4C(=O)CN(C(=O)c5ccccc5)C[C@H]34)cc2)cc1,.
COc1ccc(NC(=O)N2CCCCN3[C@H](CO)[C@@H](c4ccc(-c5ccccc5C)cc4)[C@@H]3C2)cc1,.
Cc1ccccc1-c1ccc([C@@H]2[C@H](CO)N3C(=O)CN(C(=O)c4cccnc4)C[C@@H]23)cc1,-7.2
O=C(C1CCCCC1)N1CC(=O)N2[C@H](CO)[C@H](c3ccc(-c4cccnc4)cc3)[C@H]2C1,-4.75
COCC(=O)N1CC(=O)N2[C@H](CO)[C@H](c3ccc(C#CCc4ccccc4)cc3)[C@H]2C1,.
CO[C@@H]1CN(C)C(=O)c2ccc(NC(=O)C3CCC3)cc2OC[C@H](C)N(Cc2ccccn2)C[C@H]1C,.
CN(C)CC(=O)N1CC2(C1)[C@@H](c1ccccc1)[C@@H](CO)N2S(C)(=O)=O,.
O=C(c1cnccn1)N1CC(=O)N2[C@H](CO)[C@@H](c3ccc(/C=C/c4ccccc4)cc3)[C@@H]2C1,-5.47
CCCC#Cc1ccc([C@H]2[C@@H](C#N)N(C(=O)C3CC3)[C@H]2CO)cc1,.
